Screening results as filed in PubChem BioAssay.
Vif-APOBEC3G blk: qHTS for Inhibitors of Vif-A3G Interactions: qHTS. DNA dC->dU-editing enzyme APOBEC-3G (Homo sapiens), Q9HC16. HeLa A3G-eYFP + Vif (tagged APOBEC3G with the HIV-1 protein that degrades it), YFP fluorescence, overnight. 410,000 tested, 0.076% active. Potency, µM (doses to about 46.1 µM), for inactives: top-dose activity, negative = active, most hits filed as inhibitors; note: potency is the fitted concentration of half-maximal effect; % is set by controls: 0 for no effect and ±100 for the full control effect; nearly all actives have a fitted effect of over 60% in size
Target sequence (Q9HC16 whole entry, looked up): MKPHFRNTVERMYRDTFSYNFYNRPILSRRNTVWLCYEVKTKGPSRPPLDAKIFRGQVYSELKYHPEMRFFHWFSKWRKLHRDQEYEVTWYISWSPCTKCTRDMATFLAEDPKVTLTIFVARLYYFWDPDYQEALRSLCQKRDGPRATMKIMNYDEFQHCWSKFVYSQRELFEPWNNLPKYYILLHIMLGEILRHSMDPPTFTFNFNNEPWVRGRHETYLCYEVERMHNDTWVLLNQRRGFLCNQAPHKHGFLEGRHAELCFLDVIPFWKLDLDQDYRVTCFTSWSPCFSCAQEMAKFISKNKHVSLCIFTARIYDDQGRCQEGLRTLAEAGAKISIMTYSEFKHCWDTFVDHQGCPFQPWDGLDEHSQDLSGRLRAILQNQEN
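Read-out is eYFP fluorescence (Ex 488/Em 500-530) from Vif-expressing HeLa A3G-eYFP cells; more signal means A3G escaped Vif-mediated degradation. Cells plated overnight, compound pinned in, incubated overnight at 37 deg C.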
Giardia kill: Small Molecules that selectively kill Giardia lamblia: qHTS | Giardia lamblia trophozoite viability | activity change, % at 7.66 µM, hits read low | 340,000 tested, 0.15% active | AID 540267, 2011; in the data active = activity change below about -80%; inconclusive = between about -30% and that limit;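 note: parasites exposed to compound for two days anaerobically before the ATP read; % is set by controls: 0 for no effect and ±100 for the full control effect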
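Media and compound were dispensed first, then trophozoites at 100 cells/well; plates sat 48 hrs at 37 deg C without oxygen before ATP luminescence reagent was added and read after 15-30 min at room temperature.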
SW480 rereplic: A quantitative high throughput screen for small molecules that induce DNA re-replication in SW480 colon adenocarcinoma cells; SW480 DNA re-replication, Hoechst DNA content imaging, 48 h; Potency, µM (top dose mostly 46.1 µM), inactives show at the highest dose re-replication activation, most hits filed as activators; 340,000 tested, 1.8% active; AID 624297, 2012; note: potency is the fitted concentration of half-maximal effect; % of control where 0% means no effect; nearly all actives have a fitted effect of over 55% in size
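Readout is total intensity of Hoechst-stained nuclei, excited at 405 nm and collected at 500-530 nm. Compound treatment lasted 48 hr at 37 C in 5% CO2 before staining.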
IL1B secr inh: qHTS for Inhibitors of Inflammasome Signaling: IL-1-beta AlphaLISA Primary Screen. THP-1 LPS/ATP IL-1B secretion, AlphaLISA, 16 h; active compounds read low. activity change, % at 57.5 µM. 360,000 tested, 4.7% active; in the data active = activity change below about -50%; inconclusive = mostly about -30% to -49%; note: % is set by controls: 0 for no effect and ±100 for the full control effect
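THP-1 cells pretreated 1 hr with compounds (up to 57.5 uM final), then stimulated with LPS (250 ng/mL final) plus ATP (1.25 mM final); secreted IL-1B measured by AlphaLISA after 16 hr, decreased signal indicating inhibition.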
MCF10A rereplic: A quantitative high throughput screen for small molecules that induce DNA re-replication in MCF 10a normal breast cells. Potency, µM (series often up to 46.1 µM), inactives show at the highest dose activity, positive = re-replication, usual class: activators. AID 624296, 2012. MCF 10A DNA re-replication, Hoechst nuclear intensity, 48 h. 350,000 tested, 2.9% active; note: potency is the fitted concentration of half-maximal effect; % of control where 0% means no effect; nearly all actives have a fitted effect of over 50% in size
Vif-APOBEC3F blk: qHTS for Inhibitors of Vif-A3F Interactions: qHTS; HeLa A3F-eYFP + Vif (tagged APOBEC3F with the HIV-1 protein that degrades it), YFP fluorescence increase; Potency, µM (top dose mostly 46.1 µM), without a hit: at the highest dose activity, negative = active; 390,000 tested, 0.2% active; AID 602313, 2012; note: potency is the fitted concentration of half-maximal effect; % of control where 0% means no effect; nearly all actives have a fitted effect of over 65% in size
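Fluorescence increase (Ex 488/Em 500-530) after overnight compound treatment at 37 deg C flags inhibition of Vif-driven A3F-eYFP loss in stable HeLa A3F-eYFP/Vif cells seeded overnight beforehand.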
* hit, by the source's call; ? = inconclusive; · = no result given; [ ] = another dose, or the depositor's remark. In the library only some 6.9% were active in any assay of this set; here they are far more common. Unless noted, calls come from the whole dose curve; as a rule, active = well fitted curve in the direction sought with a large enough effect; inconclusive = small, poorly fitted or top-dose-only effect, or another doubt; inactive = no such curve, though single readings can be large; an effect the other way counts as inactive or inconclusive.

SMILES	Vif-APOBEC3G blk	Giardia kill	SW480 rereplic	IL1B secr inh	MCF10A rereplic	Vif-APOBEC3F blk
CCN(CC)/[N+]([O-])=N/Oc1ccc([N+](=O)[O-])cc1[N+](=O)[O-]	-1%	·	·	·	·	·
CCOC(=O)c1cc(-c2ccc(OC)cc2F)nc2c1c(C)nn2CCC#N	0%	4	-3%	-50*	13%	2%
COc1cc(/C=C/c2ccnc3ccccc23)cc(OC)c1OC	-26%	·	·	·	·	·
CCn1c(SCc2cccc(Br)c2)nnc1-c1nonc1NC(C)=O	4%	·	·	·	·	2%
COc1ccc(-c2cn3c(n2)sc2cc(C(=O)NCCC4=CCCCC4)ccc23)cc1	-1%	·	·	·	·	-1%
CCN1CCN(C(=O)c2ccc3c(c2)c(C)c(C)n3Cc2ccccc2)CC1	-2%	-11	-2%	-15	?	6%
COc1cc(/C=N/NC(=O)c2cc(-c3ccccc3)sc2N)cc(OC)c1OC	-7%	15	-12%	-72*	-1%	0%
Cc1cc(Cl)c(S(=O)(=O)Nc2cc(S(=O)(=O)N3CCOCC3)ccc2F)cc1OCC(N)=O	-1%	-2	34%	-3	0.65µM*	3%
O=[N+]([O-])c1cc(S(=O)(=O)N2CCCCCC2)ccc1F	?	-11	·	?	4.6µM*	-1%
CCc1c(C)nc(SCC(N)=O)c(C#N)c1C	0%	-8	-4%	16	0%	0%
CCOC(=O)c1c(-c2ccccc2)csc1NC(=O)CSc1ccccc1	0%	-1	-1%	3	9%	0%
CCOC(=O)Nc1nc2ccc(Cn3cccc3)cc2[nH]1	?	-7	1.3µM*	29	3.3µM*	-19%
Cc1ccc(-c2nc3sc(C(N)=O)c(N)c3c3c2CCCC3)cc1	-6%	-3	16µM*	-2	5.2µM*	0%
Cc1cc(C)c(OCCCCN2CCC(C)CC2)c(Br)c1	5%	-14	24%	-78*	?	13%
O=C(NC(NC(=S)Nc1ccc(Cl)c(Cl)c1)C(Cl)(Cl)Cl)c1ccco1 (centres undefined)	-4%	5	3%	-63*	?	-10%
Clc1ccccc1OCCCCn1ccnc1	2%	-7	-6%	-2	-1%	0%
CC(C)OCCCn1c(=N)c(C(N)=S)cc2c(=O)n3ccccc3nc21	1%	-17	5.8µM*	-22	9.2µM*	-4%
CCC1(C)Cc2c(sc3nnn(Cc4ccccc4Cl)c(=O)c23)CO1 (centres undefined)	1%	8	17%	-20	16µM*	1%
Cc1ccccc1SCC(=O)N1CCN(c2ccc(C(F)(F)F)cn2)CC1	1%	14	-2%	-92*	-2%	4%
O=C1C=CC2(C=C1)O[C@H](Cc1ccccc1)[C@@H](Cc1ccccc1)O2	?	-5	0.92µM*	-100*	?	13%
CCC(=O)N1CCc2cc(Br)cc(S(=O)(=O)N3CCN(c4ccccc4OC)CC3)c21	-2%	·	·	·	·	-8%
COc1cccc(/C=N/Nc2nc(Nc3ccc([N+](=O)[O-])cc3)nc(N3CCCC3)n2)c1O	1%	4	5.8µM*	91	6%	14%
Cc1cccc2cc(C#N)c(NCCNS(=O)(=O)c3ccc4c(c3)OCCO4)nc12	1%	-19	16µM*	9	?	-19%
CCc1cc2c(N=Nc3c(O)[nH]c4ccccc34)ncnc2s1	-24%	-7	-9%	12	?	?
COc1ccc(Nc2ncc(C(=O)N3CCN(Cc4ccccc4)CC3)c3ccccc23)cc1	-18%	21	18%	-97*	?	0%
SMILES	Vif-APOBEC3G blk	Giardia kill	SW480 rereplic	IL1B secr inh	MCF10A rereplic	Vif-APOBEC3F blk
COc1cc(-c2nc3cnccn3c2Nc2c(C)cccc2C)ccc1O	?	-14	23µM*	23	16µM*	0%
CC(=O)Nc1ccc2nc(NC(=O)c3ccc([N+](=O)[O-])o3)sc2c1	13µM*	2	3.3µM*	-61*	0.65µM*	5%
O=C(COc1cccc(NC(=O)c2cccc([N+](=O)[O-])c2)c1)c1ccc(Br)cc1	-7%	-29	-2%	-72*	28%	-2%
CC(=O)n1cc([C@@H]2C=C(C(=O)NCc3ccccc3)O[C@H](OCc3ccc(CO)cc3)C2)c2ccccc21	-17%	13	-4%	?	13µM*	-29%
CN(C)S(=O)(=O)c1cccc(N=C2NN=C(c3ccccc3)CS2)c1	-2%	-5	13µM*	-57*	11%	-9%
Cc1nc2c(-c3ccc(F)cc3)c(C)nn2c(C)c1CCC(=O)N1CCN(c2ccccc2)CC1	3%	4	8%	-14	0%	4%
COc1ccc(S(=O)(=O)NCCc2sc(-c3ccccc3)nc2C)cc1F	1%	·	·	·	·	0%
O=C(c1cccc(Cl)c1)c1nn(-c2ccccc2)c(=O)cc1C(F)(F)F	-1%	-5	-5%	-102*	-6%	-2%
CCOC(=O)Nc1ccc2c3c(cccc13)-c1ccccc1-2	?	6	6.5µM*	25	?	3.5µM*
O=S(=O)(c1ccc(F)cc1)c1snnc1-c1ccccc1	?	-2	52%	-100*	7.3µM*	-3%
Cc1ccccc1Nc1nc(N)nc(CSc2nc3ccccc3c(=O)n2CCCO)n1	1%	7	4%	-3	-4%	3%
CCN1C(=O)CCN(C2CCCC2)c2nc(Nc3ccc(C(=O)NC4CCN(C)CC4)cc3OC)ncc21	-14%	-4	18%[9.22 µM]	52	10µM*	?
Nc1c(S(=O)(=O)c2cccs2)c2nc3ccccc3nc2n1/N=C/c1cccc(O)c1	-1%	23	?	-80*	6.5µM*	10%
Cc1occc1-c1nnc(SCC(=O)Nc2ccc(F)cc2)n1Cc1ccccc1	4%	5	26%	-80*	?	0%
CCC(CO)Oc1cc(NCc2ccccc2)c2ncn(C(C)C)c2c1 (centres undefined)	-12%	3	13%	14	-3%	-9%
N#CCCn1nc(-c2ccc(Br)cc2)cc1Nc1ccccc1NC(=O)C(F)(F)F	-14%	-12	7%	-78*	15%	9%
O=C(O)Cn1nc(N2CCN(c3ccccc3)CC2)ccc1=O	-1%	·	·	·	·	0%
COc1ccc(Nc2ncc(C(=O)N3CCC(C(N)=O)CC3)c3ccccc23)cc1	0%	3	-5%	-4	-2%	1%
CC1CCN(C(=O)c2cnn(-c3cccc(Cl)c3)c2C2CCN(C(=O)OC(C)(C)C)CC2)CC1	1%	·	·	·	·	-1%
COc1ccccc1C(=O)NNC1=C(C(=O)C(F)(F)F)CCC1	?	-18	2.6µM*	83	4.1µM*	1%
